# Reference: PubChem BioAssay (Tox21)
# Records with an inconclusive call do not appear. Unmarked numbers belong to inactive results. The call rests on the fitted dose curve; in most records, active means well fitted cell-killing curve with a large enough effect in the repeat runs; inconclusive means weak or mixed curves, or effect the other way; inactive means flat fitted curve, though single readings scatter.
# Experiment: qHTS assay to identify small molecule agonists of the TGF-beta/Smad signaling pathway - cell viability counter screen (AID 1346829); further: top concentration of the series differs between compounds; nearly all actives have a fitted effect of over 45% in size
# Conditions: SBE-bla HEK293T viability, CellTiter-Glo luminescence, 5 h; series mostly up to 76.8 µM; activity change, negative = cytotoxicity: at the top concentration
# From the text: National Center for Advancing Translational Sciences [NCATS]
# NIH Chemical Genomics Center [NCGC]
# U.S. Environmental Protection Agency [EPA]
# National Institutes of Environmental Health Sciences [NIEHS]
# National Toxicology Program [NTP]
# U.S. Food and Drug Administration [FDA]
# Transforming growth factor beta (TGF-beta) superfamily consists of a large number of structurally related dimeric proteins that act as hormones or local mediators in regulating a wide range of biological functions. This superfamily includes TGF-betas themselves, the bone morphogenetic proteins (BMPs) and the activins. These ligands induce oligomerization of serine/threonine receptor kinases and phosphorylate the cytoplasmic signaling molecules of Smad protein family. CellSensor SBE-bla HEK 293T cell line (Life Technologies, Carlsbad, CA), responsive to TGF-beta was used to screen Tox21 10K compound library for identification of agonists/antagonists of the Smad signaling pathway. This cell line contains a beta-lactamase reporter gene under control of the Smad binding element (SBE) stably integrated into HEK 293T cells. Also cytotoxicity of the compounds was tested in parallel by measuring the cell viability using CellTiter-Glo assay system in the same wells.
# Tox21 Assay Protocol Summary:
# SBE-bla HEK 293T cells were dispensed at 4,000/well in 6 uL of assay medium into black wall/clear-bottom 1536-well plates using a Multidrop Combi (ThermoFisher Scientific, Waltham, MA) dispenser. After the assay plates were incubated at 37 C and 5% CO2 for an overnight, 23 nL of compounds dissolved in DMSO, positive controls or DMSO only was transferred to the assay plate by a Pintool station (Kalypsys, San Diego, CA). The assay plates were incubated at 37 C and 5% CO2 for 5 hr. One uL of LiveBLAzer B/G FRET substrate (Life Technologies) was added using a Flying Reagent Dispenser (FRD, Aurora Discovery, San Diego, CA) and the plates were incubated at room temperature for 2 hr. Fluorescence intensity (405 nm excitation, 460 nm and 530 nm emissions) was measured using an Envision plate reader (PerkinElmer, Shelton, CT). For cytotoxicity read, 4 uL of CellTiter-Glo reagent (Promega Corporation, Madison, WI) was added to each well of the assay plates using FRD. After 30min incubation at room temperature, the luminescence intensity was measured using ViewLux plate reader (PerkinElmer).
# On the % scale 0 is the no-effect control and ±100 the full control effect.
row,Compound,"activity change, negative = cytotoxicity"
1,C1CCN(CN2CCCCC2)CC1,1.4%
2,CC(C)CC(C)(C)C,1.66%
3,CC(C)=CCC[C@H](C)CCO,0.346%
4,Cc1nc(C)c(C)nc1C,-6.45%
5,Cc1c(Cl)cccc1[N+](=O)[O-],-2.61%
6,OCCc1ccncc1,14.8%
7,C[C@H]1C[C@H]2[C@@H]3CCC4=CC(=O)C=C[C@]4(C)[C@@]3(F)[C@@H](O)C[C@]2(C)[C@@]1(O)C(=O)COP(=O)(O)O,-2.03%
8,CC(C)=CCC/C(C)=C/C=N/O,-2.4%
9,CC(Cc1ccccc1)(NC(=O)CN)c1ccccc1 (stereo not given),5.59% [at 35.3 µM]
10,Cc1ccc2ccccc2c1[N+](=O)[O-],3.34%
11,C=CC(C)CCC=C(C)C (stereo not given),1.12%
12,CCCCCCCCS,10.9%
13,CCCCCCOC(=O)c1ccccc1,0.698%
14,O=Cc1ccc([N+](=O)[O-])cc1,3.4%
15,NC(=O)c1ccccc1,-8.16%
16,CCCCCCCCCCCCCCCCN,-1.39% [at 35.3 µM]
17,CCC[Si](OC)(OC)OC,-0.193%
18,C=CCCC,3.54%
19,CC/C=C\CCO,-1.59%
20,Cc1cc(C)c(C)c(O)c1,-6.39%

row,Compound,"activity change, negative = cytotoxicity"
1,CCCCCCCCNC,2.68%
2,Cc1c(Cl)cccc1Nc1ccccc1C(=O)O,4.46% [at 35.3 µM]
3,CC1(C)C(=O)NC(=O)N1CO,8.31%
4,CCOc1ccccc1O,-2.36%
5,CC(C)C/C=C(\C=O)c1ccccc1,8.15%
6,CC(C)Cc1nccs1,-10.3%
7,CCC(C(=O)O)c1ccc(N2Cc3ccccc3C2=O)cc1 (stereo not given),-6.27% [at 35.3 µM]
8,Cc1c(-c2cccnc2)c2ccccc2n1CCCCC(=O)O,12.9%
9,CCCOC(C)=O,0.519%
10,NC(=O)c1ccccc1C(N)=O,-3.51%
11,CC(O)CN (stereo not given),-18.4%
12,CC(C)(C)c1ccc(CCC=O)cc1,13.5%
13,CC(=O)Nc1ccccc1O,-7.63%
14,OCCCO,6.63%
15,CCCCOc1ccc(N)cc1,-12.6%
16,O=C(c1ccc(Cl)cc1)c1ccc(Cl)cc1,2.61%
17,O=C(O)c1ccccc1-n1cc(C(=O)O)c(=O)c2cc(Nc3c(F)cc(F)cc3Cl)c(Cl)cc21,-3.47%
18,COc1ccc(C(=O)Nc2ccccc2)cc1[N+](=O)[O-],1.83%
19,O=C(O)c1cccc(C(=O)O)c1C(=O)O,-5.2%
20,O=C(Nc1ccc2c(c1)Cc1ccccc1-2)C(F)(F)F,-14.7%
